Bioassay records deposited in PubChem by National Center for Advancing Translational Sciences (NCATS).
NIH3T3 tox: Cytotoxic Profiling in NIH 3T3 Cell Line of Diverse Libraries Using Quantitative High-Throughput Screening; NIH 3T3 viability, CellTiter-Glo ATP luminescence, 48-72 h; Potency, µM (top dose mostly 96.7 µM), for inactives: at the highest dose activity change, negative = cytotoxicity, hits mostly inhibitors; 94,000 tested, 4.3% active; note: nearly all actives have a fitted effect of over 55% in size
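Mouse fibroblast NIH 3T3 cells, 400 per well, received compound via pintool and were incubated for 48 or 72 hr prior to CellTiter-Glo ATP luminescence measurement.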
NPR1 antag: Natriuretic polypeptide receptor (hNpr1) antagonism - Primary qHTS; HEK293 hNpr1 GloSensor cGMP, ANP-stimulated luminescence; Potency, µM (series often up to 46.3 µM), for the others: at the top dose activity change, negative = inhibition, usual class: inhibitors; Atrial natriuretic peptide receptor 1 (Homo sapiens), P16066; AID 1347048, 2019; 76,000 tested, 1.6% active; calls by dose curve; note: nearly all actives have a fitted effect of over 60% in size
Target sequence (P16066 whole entry, looked up): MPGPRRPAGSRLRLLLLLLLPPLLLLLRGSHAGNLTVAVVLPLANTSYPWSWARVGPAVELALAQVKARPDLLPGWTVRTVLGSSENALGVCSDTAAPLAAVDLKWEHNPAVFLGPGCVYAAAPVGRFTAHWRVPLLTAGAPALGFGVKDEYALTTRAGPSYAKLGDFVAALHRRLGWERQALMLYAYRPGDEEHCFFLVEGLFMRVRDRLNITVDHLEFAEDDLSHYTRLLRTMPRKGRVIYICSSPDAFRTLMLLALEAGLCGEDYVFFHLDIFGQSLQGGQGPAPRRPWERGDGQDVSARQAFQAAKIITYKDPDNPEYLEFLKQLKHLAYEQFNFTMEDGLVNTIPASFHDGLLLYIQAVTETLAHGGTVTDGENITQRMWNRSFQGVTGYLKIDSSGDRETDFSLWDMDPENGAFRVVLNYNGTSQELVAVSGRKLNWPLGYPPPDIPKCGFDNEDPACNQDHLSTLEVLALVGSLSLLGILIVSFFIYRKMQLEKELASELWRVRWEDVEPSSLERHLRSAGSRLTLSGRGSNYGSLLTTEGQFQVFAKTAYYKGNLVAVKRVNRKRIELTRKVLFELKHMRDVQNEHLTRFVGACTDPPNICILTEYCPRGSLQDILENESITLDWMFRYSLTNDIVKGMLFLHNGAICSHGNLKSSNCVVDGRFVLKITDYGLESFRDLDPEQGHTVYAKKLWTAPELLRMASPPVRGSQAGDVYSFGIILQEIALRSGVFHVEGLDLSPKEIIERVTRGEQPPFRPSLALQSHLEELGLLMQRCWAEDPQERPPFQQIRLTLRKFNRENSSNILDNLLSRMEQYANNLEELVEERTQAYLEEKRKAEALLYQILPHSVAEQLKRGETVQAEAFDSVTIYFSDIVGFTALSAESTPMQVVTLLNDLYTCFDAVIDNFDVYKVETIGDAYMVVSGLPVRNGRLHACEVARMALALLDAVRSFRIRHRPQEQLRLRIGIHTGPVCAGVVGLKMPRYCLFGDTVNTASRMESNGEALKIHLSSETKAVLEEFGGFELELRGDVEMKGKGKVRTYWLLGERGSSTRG
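Compound pre-incubated 30 min at room temperature on GloSensor-loaded HEK293 cells stably carrying hNpr1 and the pGS-40F cGMP biosensor. Stimulation uses hNppA at 0.1 nM final; luminescence is taken at baseline and 20 min post-agonist.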
FLuc inh: Firefly luciferase inhibition profiling of diverse chemical library using quantitative high-throughput screening. Luciferin 4-monooxygenase (Photinus pyralis), P08659. purified P. pyralis luciferase, luminescence, biochemical. Potency, µM (doses to about 115 µM), most hits filed as inhibitors. 76,000 tested, 2.5% active; note: nearly all actives have a fitted effect of over 65% in size
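Biochemical qHTS: compound (6-point titration) added to 10uM D-luciferin plus 10uM ATP in Tris acetate pH 7.5 buffer with Mg, Tween-20 and BSA, then purified enzyme at 10nM; light output imaged.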
GPT2 inhibitor: Primary qHTS assay for inhibitors of Glutamate pyruvate transaminase 2 (GPT2) | 100,000 tested, 0.25% active | Recombinant GPT2, coupled pyruvate oxidase/HRP Amplex Red fluorescence | Alanine aminotransferase 2 (Homo sapiens), Q8TD30 | Potency, µM (series often up to 57.7 µM), for inactives: top-dose activity change, negative = inhibition, hits mostly inhibitors; note: nearly all actives have a fitted effect of over 60% in size
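Fluorescence of coupled pyruvate oxidase/HRP/Amplex Red system (50uM Amplex, 30 min, dark) reports pyruvate formed by GPT2. Enzyme reaction: 10ng/uL GPT2, 2mM L-alanine, 250uM a-KG, 30 min room temperature, pH 7.5; 50uM AOA control.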
HEK293 tox: Cytotoxic Profiling in HEK 293 Cell Line of Diverse Libraries Using Quantitative High-Throughput Screening. HEK 293 viability, ATP luminescence (CellTiter-Glo), 48-72 h. Potency, µM (titrated, usually from 115 µM), for the others: top-dose activity change, negative = cytotoxicity, most hits filed as inhibitors. 94,000 tested, 6.6% active. AID 1345083, 2018; note: nearly all actives have a fitted effect of over 60% in size
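Pintool-delivered compounds were incubated with HEK 293 cells (250 cells/well) at 37 degree Celsius for 48 or 72 hr. ATP-dependent luminescence (CellTiter-Glo) then reported remaining viable cells.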
The depositor's hits bear a star; i = inactive; ? = inconclusive; . = no result shown; [ ] = dose if it differs, or a comment. An excerpt weighted towards active compounds, which were near 10% of everything screened. Unless noted, calls come from the whole dose curve; as a rule, active = well fitted curve in the direction sought with a large enough effect; inconclusive = small, poorly fitted or top-dose-only effect, or another doubt; inactive = no such curve, though single readings can be large; an effect the other way counts as inactive or inconclusive. % is set by controls: 0 for no effect and ±100 for the full control effect; potency is the fitted concentration of half-maximal effect.

SMILES | NIH3T3 tox | NPR1 antag | FLuc inh | GPT2 inhibitor | HEK293 tox
O=C(NCCn1ccn2nc(-c3ccc(F)cc3)cc2c1=O)c1cccc(Cl)c1 | -26.5% | ? | i | i | -43.1%
CC(=O)N1CCN(c2ncccc2-c2cc(-c3ccccc3)nc3c(C)noc23)CC1 | ? | 1.8%[70.6 µM] | i | 3.7%[88.5 µM] | -23.6%[172 µM]
O=C(O)c1cccc(-c2cccc(C(F)(F)F)c2)c1 | -2.2%[138 µM] | . | . | -10.6%[88.5 µM] | i
Cc1noc(C)c1-c1cc2cc(CN(C)C)oc2c(NCc2cccnc2)n1 | ? | 6.5%[70.6 µM] | i | i | ?
O=C(c1ccco1)N1CCC(N2C(=O)C(O)C23CCCCC3)CC1 (centres undefined) | i | 4.7% | i | i | -1.9%
O=C(NCc1cccc(C(F)(F)F)c1)C1CCCN(Cc2cccc(-c3ccsc3)c2)C1 (centres undefined) | 12.6µM* | . | . | . | 31.6µM*
COc1ccccc1NC(=O)Nc1ccnn1C1CCN(C(=O)C(C)O)CC1 (centres undefined) | -3.7% | 0.3% | i | -3.5% | 4.7%
O=C(N[C@@H]1CNCCC[C@H]1O)c1ccc(OCCN2CCCC2)cc1 | -2.0%[174 µM] | 8.7%[70.6 µM] | i | 4.6%[88.5 µM] | -8.6%[172 µM]
Cc1ccc(C2Cn3nnc(C(=O)N4CCC(C(=O)NCC(C)C)CC4)c3CO2)cc1 (centres undefined) | -13.5% | 0.7% | 22.4µM* | 1.1% | 0.2%
Fc1cccc(-c2cnc([C@@H]3COCCN3Cc3ccc(Cl)cc3)[nH]2)c1 | ? | ? | i | -16.0%[88.5 µM] | 79.4µM*
O=C(CC[C@@H]1CNC(=O)[C@@H]2C[C@H](NC(=O)c3cccc(F)c3)CN12)NCc1ccc(F)cc1 | -2.3% | 0.5% | i | -0.4% | i
O=C(OCc1ccccc1)N1CCC2(CC1)C(=O)NN=C2C1CC1 | -11.1%[138 µM] | -2.2%[70.6 µM] | i | 0.8%[88.5 µM] | 112µM*
O=C(NCc1cccnc1)c1nc(-c2ccc(Cl)cc2Cl)c2ccccn12 | ? | . | . | -4.3% | ?
Cc1cc(=O)n(CC(=O)Nc2cccc(F)c2)c(N2CCc3ccccc3C2)n1 | ? | 2.3% | i | 1.4% | ?
O=C(NCc1cc(F)ccc1F)C1CCN(C(=O)c2ncn3c2COC(c2ccc(F)cc2)C3)CC1 (centres undefined) | -0.5% | -0.3% | 44.7µM* | -4.7% | -0.2%
COc1ccc(-c2ccc(-c3nc(CC(C)C)no3)cn2)c2cccnc12 | ? | ? | i | ? | 25.1µM*
Cc1ccc(C2NC(=O)N(CC(=O)Nc3ccc(C(F)(F)F)cc3)C3=C2C(=O)OC3)cc1 (centres undefined) | 31.6µM* | ? | i | 0.7% | 25.1µM*
Cc1cc(C)cc(C(=O)NC2CCN(c3cc(-c4ccccc4)[nH]n3)C2)c1 (centres undefined) | -19.6% | 6.3% | i | -17.2% | ?
Fc1ccc(-c2cnc([C@@H]3COCCN3Cc3cnc4ccccc4c3)[nH]2)cc1 | ? | -28.7%[70.6 µM] | i | -6.4%[88.5 µM] | 89.1µM*
COc1ccc(CNC(=O)C2(c3ccc(NC(C)=O)cc3)CCCCC2)c(OC)c1 | -9.6% | 2.6% | i | -17.6% | -0.7%
O=C(NC[C@H]1O[C@H](Cc2cc(-c3ccc(F)cc3)on2)CC[C@@H]1O)c1ccccc1F | -25.8%[138 µM] | ? | 22.4µM* | -1.7%[88.5 µM] | -29.8%[172 µM]
COC(=O)NC1CCCN(Cc2ccc(-c3cncnc3)cc2)C1 (centres undefined) | i | . | . | i | i
CC1(c2ccccc2)N(Cc2ccccc2)C(=O)OC12CCN(Cc1ccc(O)cc1)CC2 (centres undefined) | ? | -19.3% | i | -0.1% | ?
Cc1ccc(CNC(=O)c2cc3n(n2)CC(c2ccc(Cl)cc2)OC3)cc1 (centres undefined) | ? | ? | i | -1.0% | ?
O=C(c1ccc(F)cc1)N1CCN(c2nccc(Nc3ccccc3F)n2)CC1 | 31.6µM* | . | . | -12.6% | 39.8µM*
Cc1ccc(-c2cc3c(=O)n(CCNC(=O)c4ccc[nH]c4=O)ccn3n2)cc1C | -17.0% | -13.9% | 7.94µM* | i | -7.1%
CCn1cc(C(CC(=O)N2CCC(C)CC2)c2cccc(Cl)c2)c2ccccc21 (centres undefined) | ? | -15.9% | i | i | 39.8µM*
